# Screening data from PubChem.
# S2 tox: viability counter-screen for ATXN expression inhibitors; 400,000 tested, 0.49% active; Potency, µM (series often up to 56.7 µM), actives largely listed as cytotoxic; S2 cells (HEK-293 line with an ATXN2-luciferase reporter) viability, CellTiter-Fluor protease fluorescence, 24 h; AID 651635; also: nearly all actives have a fitted effect of over 40% in size
# DT40 TDP1 no CPT: qHTS for Inhibitors of human tyrosyl-DNA phosphodiesterase 1 (TDP1): qHTS in cells in absence of CPT. DT40 Tdp1-/- hTDP1 cells, no CPT, ATP luminescence, 48 h. Potency, µM (top dose mostly 46.2 µM), inactives show at the top dose activity change, negative = growth inhibition, hits mostly inhibitors. 420,000 tested, 15% active; also: % is scaled to controls: 0 for no effect and ±100 for the full control effect; nearly all actives have a fitted effect of over 55% in size
#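 Growth kinetics read by CellTiter-Glo luminescence after ≥48 hr at 37 °C. Cells: DT40 Tdp1-/- stably carrying human TDP1, 400 per well, compound exposure in the absence of CPT (DMSO vehicle).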
# TGFb SMAD3 inh: blocks TGF-b signaling; HepG2 CAGA-GFP TGF-b/SMAD3 reporter, GFP fluorescence, 18 h; TGF-beta stimulated, 500 pg/mL final; Potency, µM (top dose mostly 46.1 µM), inactives show at the highest dose activity, negative = inhibition, actives largely listed as inhibitors; 410,000 tested, 1.2% active; AID 588855; also: % is scaled to controls: 0 for no effect and ±100 for the full control effect; nearly all actives have a fitted effect of over 65% in size
#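 HEPG2 CAGA-GFP, 1000 cells/well; 2 h settle, 37 C; cpd via pin tool; TGF-b 500 pg/mL final; 18 h, 37 C; GFP imaging ex488/em500-530; %Activity normalised to -TGF-b and +DMSO controls; CRC fit, curve class.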
# DT40 TDP1 CPT: growth inhibition of DT40 Tdp1-/-;hTDP1 cells with camptothecin (screen for TDP1 inhibitors). chicken DT40 Tdp1-/-;hTDP1 cells + 20 nM CPT, ATP luminescence, 48 h. Potency, µM (titrated, usually from 46.2 µM), for the others: top-dose activity change, negative = growth inhibition, usual class: inhibitors. 420,000 tested, 12% active; also: % is scaled to controls: 0 for no effect and ±100 for the full control effect; nearly all actives have a fitted effect of over 55% in size
#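 Chicken DT40 Tdp1-/- cells complemented with human TDP1, 400 cells/well, exposed to compounds plus 20 nM camptothecin for at least 48 h at 37 C; viability read as ATP content by CellTiter-Glo luminescence.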
# HepG2 tox-1: counter-screen for TGF-b inhibitors: cytotoxicity in HepG2 cells. HepG2 CAGA-GFP viability, ATP luminescence, 18 h. Potency, µM (highest dose often 46.1 µM), without a hit: top-dose activity change, negative = cytotoxicity, actives largely listed as cytotoxic. 410,000 tested, 0.76% active. AID 588856
#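 HepG2 CAGA-GFP cells (1000/well, DMEM with 1% FBS) received compound, then TGF-beta at 500 pg/mL final, and were incubated 18 hours at 37 degrees C. Viability was read by CellTiter-Glo luminescence. Media-only wells were set as complete cell-killing and DMSO as no toxicity.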
# ATXN2 expr inh: inhibitors of ATXN2 expression | HEK-293 ATXN2-luciferase reporter, luminescence, 24 h | 360,000 tested, 0.72% active | AID 1745845 | Potency, µM (highest dose often 57 µM), for inactives: at the highest dose activity change, negative = inhibition, most hits filed as inhibitors; also: % is scaled to controls: 0 for no effect and ±100 for the full control effect; nearly all actives have a fitted effect of over 55% in size
#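 ATXN2-luciferase reporter cells (luciferase flanked by upstream and downstream ATXN2 gene portions) were treated 24 h at 37 °C with compounds at up to 57 uM. SteadyGlo luminescence gave expression; GF-AFC fluorescence gave viability.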
# TGFb confirm: confirmation of TGF-b signaling inhibitors in HepG2 reporter cells. shares compounds with TGFb SMAD3 inh. HepG2 CAGA-GFP TGF-b reporter, GFP fluorescence, 18 h; cells stimulated with TGF-beta, 500 pg/mL. Potency, µM (doses to about 46.1 µM), for inactives: at the top dose activity, negative = inhibition, most hits filed as inhibitors. 1,600 tested, 63% active; also: % is scaled to controls: 0 for no effect and ±100 for the full control effect; nearly all actives have a fitted effect of over 65% in size
# HepG2 tox-2: HepG2 cytotoxicity, TGF-b inhibitor counterscreen | HepG2 CAGA-GFP viability, ATP luminescence, 18 h; cells stimulated with TGF-beta, 500 pg/mL | shares compounds with TGFb SMAD3 inh | Potency, µM (top dose mostly 46.1 µM), inactives show at the top dose activity, negative = cytotoxicity, usual class: inhibitors | AID 720535 | 1,600 tested, 27% active; also: % is scaled to controls: 0 for no effect and ±100 for the full control effect; nearly all actives have a fitted effect of over 70% in size
# CCL64 TGFb inh: orthogonal confirmation of TGF-b inhibitors in CCL64 cells; shares compounds with TGFb SMAD3 inh; 1,600 tested, 41% active; CCL64 CAGA-GFP reporter, TGF-b stimulated, GFP fluorescence, 18 h; Potency, µM (top dose mostly 46.1 µM), inactives show at the top dose activity, negative = inhibition, actives largely listed as inhibitors; AID 720536; also: nearly all actives have a fitted effect of over 65% in size
# TGFb COP inh: validation of TGF-b inhibitors in HepG2 COP promoter reporter | shares compounds with TGFb SMAD3 inh | HepG2 COP-GFP TGF-b reporter, GFP fluorescence, 18 h; cells stimulated by added recombinant TGF-beta | Potency, µM (titrated, usually from 46.1 µM), without a hit: at the top dose activity, negative = inhibition, usual class: inhibitors | 1,600 tested, 3% active | AID 720537; also: nearly all actives have a fitted effect of over 70% in size
# The depositor's hits bear a star; i = inactive; ? = inconclusive; nt = not tested or not shown; [ ] = another dose, or the depositor's remark. Shown are actives, neighbours in structure and some others; about 17% of the full set was active somewhere. Calls follow the shape of the dose curve; as a rule, active = well fitted curve in the direction sought with a large enough effect; inconclusive = small, poorly fitted or top-dose-only effect, or another doubt; inactive = no such curve, though single readings can be large; an effect the other way counts as inactive or inconclusive. Potency is read from the fitted curve at half-maximal effect.
SMILES,S2 tox,DT40 TDP1 no CPT,TGFb SMAD3 inh,DT40 TDP1 CPT,HepG2 tox-1,ATXN2 expr inh,TGFb confirm,HepG2 tox-2,CCL64 TGFb inh,TGFb COP inh
CC1(C)Cc2c(cnn2-c2ccccc2)-c2c1c1ccccc1n2CC(O)CBr (centres undefined),?,?,?,?,-61.3%,-11.5%,?,-26.3%,?,19.7%
Cc1cccc(N2C(=O)/C(=C/c3cccnc3)SC2=S)c1,i,-27.5%,0.0%,?,16.8%,-32.5%,nt,nt,nt,nt
Cc1ccccc1-c1n[nH]c(=S)n1/N=C/c1c(C)nn(-c2ccccc2)c1C,i,-1.0%,-7.0%,-1.5%,-2.1%,64.5%,nt,nt,nt,nt
CCC(NS(=O)(=O)c1ccc(C)cc1)C(=O)N1CCOCCOCCOCCOCC1 (centres undefined),?,-0.7%,-15.5%,7.2%,-8.2%,-25.9%,nt,nt,nt,nt
Cc1cc2c(c(-c3ccc(Cl)cc3)c1)OC(CNC(=O)CCC(=O)N(C)C)C2 (centres undefined),i,?,nt,?,nt,nt,nt,nt,nt,nt
Cn1c(N)c(C(=O)COC(=O)COc2ccccc2C#N)c(=O)n(C)c1=O,i,-4.9%,-0.9%,-8.1%,2.9%,-8.8%[11.3 µM],nt,nt,nt,nt
CC(CNC(=O)c1ccc(CSc2nc3ccncc3n2Cc2ccccc2)cc1)c1ccccc1 (centres undefined),nt,?,-13.4%,?,-26.9%,nt,nt,nt,nt,nt
O=C(Nc1csc([N+](=O)[O-])c1)Nc1ccccc1Cl,?,23.1µM*,12.6µM*,20.6µM*,-56.8%,?,16.4µM*,?,?,48.0%
CCCCCCC[C@@H](C/C=C/CCC(=O)N(C)C/C(=C/Cl)C/C(=C\C(=O)N1CC(OC)=CC1=O)OC)OC,22.4µM*,1.84µM*,0.708µM*,2.31µM*,-70.0%,?,0.731µM*,?,7.31µM*,-2.8%
Cc1ccc(C(=O)Nc2nc(C)c(C(=O)Nc3ccc4c(c3)CCC4)s2)cc1,?,1.3µM*,11.2µM*,1.3µM*,-3.3%,24.4%,14.6µM*,?,8.2µM*,22.3%
COc1cccc(NC(=O)Nc2nnc([C@H]3C[C@H](O)[C@@H](CO)O3)s2)c1,i,-2.9%,6.7%,?,-10.2%,0.3%,nt,nt,nt,nt
CN(C)c1ccc(C(=O)Nc2ccc(S(=O)(=O)NC3=NCCCCC3)cc2)cc1,i,-4.5%,-9.7%,-21.1%,1.9%,12.0%,nt,nt,nt,nt
CCC1Nc2ncnc(N3CCc4ccccc4C3)c2N(Cc2ccc(Br)cc2)C1=O (centres undefined),?,?,12.6µM*,?,-10.7%,?,18.4µM*,18.4µM*,-80.9%,27.7%
O=C(C1=C[C@@H](c2ccc(C(F)(F)F)cc2)C[C@@H](OCc2ccc(CO)cc2)O1)N1CCN(Cc2ccccc2)CC1,?,?,14.1µM*,?,-5.1%,?,18.4µM*,-25.9%,?,27.4%
CCCCOC(=O)Nc1ccc(S(=O)(=O)Nc2ccc([N+](=O)[O-])cc2)cc1,i,-1.8%,7.94µM*,-7.4%,-9.3%,12.6%,?,-5.9%,-13.7%,-8.8%
Cc1cc(Cl)c(S(=O)(=O)NC(C(=O)O)C(C)C)cc1OCC(=O)NC1CCCCC1 (centres undefined),i,-4.9%,0.0%,2.6%,-2.4%,2.8%,nt,nt,nt,nt
O=S(=O)(c1ccc(NC(=S)NN=Cc2ccccc2O)cc1)N1CCCCC1,i,5.8µM*,12.6µM*,4.61µM*,-6.4%,-23.7%,16.4µM*,?,?,1.1%
CCCCN(CCN(CCCC)C(=O)N1CCOCC1)C(=O)N1CCOCC1,i,nt,nt,nt,nt,-14.5%,nt,nt,nt,nt
Cc1cnc(CNc2ncnc3ccc(-c4cccc(NS(C)(=O)=O)c4)cc23)cn1,nt,-13.2%,nt,?,nt,nt,nt,nt,nt,nt
Cn1c(/C=C/c2ccc([N+](=O)[O-])o2)nc2ccccc2c1=O,6.31µM*,0.259µM*,2.24µM*,0.259µM*,-41.2%,7.94µM*,?,6.51µM*,5.17µM*,?
O=C(Oc1c(Cl)cc(Cl)c2cccnc12)c1cccs1,?,?,3.55µM*,16.4µM*,-2.7%,?,20.6µM*,?,?,5.1%
Cc1c(C(=O)N2CCN(Cc3ccc4c(c3)OCO4)CC2)sc2ncnc(N3CCN(c4ccccc4F)CC3)c12,?,8.2µM*,5.01µM*,18.4µM*,-35.3%,nt,?,-15.3%,-9.3%,10.2%
Cc1cc(C)n2nc(CNC(=O)c3ccccc3Cl)nc2n1,i,-9.8%,-1.5%,-16.9%,1.1%,12.2%,nt,nt,nt,nt
C[C@H]1CN(S(=O)C(C)(C)C)[C@@H](CCO)/C1=C\CCO (some centres undefined),i,-0.6%,0.4%,-0.7%,15.9%,5.5%,nt,nt,nt,nt
O=C(O)CC(=O)Nc1cc(Cl)ccc1O,i,4.3%,-3.6%,-12.5%,-16.9%,1.5%,nt,nt,nt,nt
COCCN(Cc1cc2cc3c(cc2nc1Cl)OCO3)C(=O)c1ccc(C)cc1,i,13µM*,?,?,-24.0%,nt,?,-13.1%,6.8%,9.7%
Cc1onc(-c2ccccc2)c1C(=O)Nc1cccc(S(=O)(=O)N2CCCCC2)c1,i,?,-7.9%,?,-16.0%,-14.5%,nt,nt,nt,nt
CCOc1ccc(/C=C(\C)C(=O)c2c(C)cc(C)[nH]c2=O)cc1,?,2.9%,3.4%,-3.8%,-0.3%,nt,nt,nt,nt,nt
